Test results reported in PubChem BioAssay AID1857 (The Scripps Research Institute Molecular Screening Center, 2009).
The campaign covered roughly 1,300 compounds. About 290 (22%) were called active. This excerpt belongs to a sample that is enriched for actives. Unmarked numbers belong to inactive results.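 Rule for the calls: active = inhibition above the mean of all tested compounds plus 3 SD (cut at about 19% in these data); inactive = the rest.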

What follows are molecules tested on VIM-2 metallo-beta-lactamase (Pseudomonas aeruginosa) (assay: VIM-2 CCF2 hydrolysis inhibition, orthogonal readout – biochemical, FRET, epi-absorbance artifact exclusion, artefact control for selective VIM-2 inhibitor project, confirmation (AID 1857;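 note: 0% = VIM-2 plus DMSO and 100% = no enzyme wells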)). Details: purified VIM-2, CCF2 FRET substrate hydrolysis; at 5.6 µM; active compounds read high.

How did the inhibition turn out when Cc1cc(OCc2cc(C(=O)O)oc2C)c2c3c(c(=O)oc2c1)CCCC3 was run?
Its inhibition is 80.6% (active).

Which inhibition does the source give for Cc1cc(=O)oc2c(C)c(OCC(=O)N3CCN(Cc4ccc5c(c4)OCO5)CC3)ccc12 here?
Its inhibition is -0.88%.
